# Measurements taken from PubChem BioAssay (Tox21).
# Results filed as inconclusive are left out. Activity calls are given as the source filed them. Calls come from the whole dose curve; as a rule, active = well fitted cell-killing curve with a large enough effect in the repeat runs; inconclusive = weak or mixed curves, or effect the other way; inactive = flat fitted curve, though single readings scatter.
# Test: qHTS RealTime-Glo MT Cell Viability Assay in HEK293 cells - 0 hour (AID 1224880); note: top concentration of the series differs between compounds; nearly all actives have a fitted effect of over 45% in size
# Settings: RealTime-Glo luminescence; series mostly up to 76.8 µM
# From the text: U.S. Tox21 Program National Center for Advancing Translational Sciences [NCATS] NIH Chemical Genomics Center [NCGC] U.S. Environmental Protection Agency [EPA] National Institutes of Environmental Health Sciences [NIEHS] National Toxicology Program [NTP] U.S. Food and Drug Administration [FDA] Tox21 Assay Overview: Measure of cell viability is critical in the cell-base assay. Analysis of cell viability is necessary for the characterization of cell responses to cytotoxic drugs and environmental stress. A RealTime-Glo MT Cell Viability Assay to monitor cell viability in real time of continues cell culture during 40 hours of compound treatment was used to screen Tox21 10K library compounds in Hek293 cells. The RealTime-Glo MT Cell Viability Assay is a nonlytic, homogeneous, bioluminescent method to measure cell viability in real time using a simple, plate-based method. The assay involves adding NanoLuc luciferase and a cell-permeant prosubstrate to cells in culture. Viable cells reduce the proprietary prosubstrate to generate a substrate for NanoLuc luciferase. This substrate diffuses from cells into the surrounding culture medium, where it is rapidly used by the NanoLuc Enzyme to produce a luminescent signal. The signal correlates with the number of viable cells, making the assay well suited for cytotoxicity studies.
# Tox21 Assay Protocol Summary: The mixture of Hek293 cell suspension and reagents were dispensed at 600cells/6 ul/well in 1536-well tissue culture treated black solid bottom plates using a Multidrop dispenser. After the assay plates were incubated at a 37 C/5% CO2 incubator for 5 hours, 23 nL of compounds dissolved in DMSO, positive and negative controls was transferred to the assay plate by a pintool work station. The plates were incubated at 37 C for 40 hours. The luminescence intensity were measured at 0h, 8h, 16h, 24h, 32h and 40h time points using ViewLux plate reader during compound treatment.
# % is set by controls: 0 for no effect and ±100 for the full control effect.
Structure (SMILES),outcome,"activity change, negative = cytotoxicity"
Nc1cc(S(=O)(=O)O)ccc1S(=O)(=O)O,inactive,
NS(=O)(=O)c1ccc(Cl)c(S(N)(=O)=O)c1,inactive,
Cc1cccc(C(=O)O)c1[N+](=O)[O-],inactive,
CO[Si](CCCCl)(OC)OC,inactive,
O=S1(=O)CCCC1,inactive,
Cc1ccccc1OCC1CO1 (stereo not given),inactive,
Cc1oc(=O)oc1CN1CCN(c2cc3c(cc2F)c(=O)c(C(=O)O)c2n3C(C)S2)CC1 (stereo not given),inactive,
C/C=C(\C)C(=O)OCC/C=C\CC,inactive,
CCCCCCCCCCCCCCCC(=O)NCCO,inactive,
CC(=O)Nc1ccc(C)cc1,inactive,
Nc1ccc(S(=O)(=O)NC(=O)c2ccccc2)cc1,inactive,
CC(=O)OCC(=O)[C@@]1(O)[C@H](OC(C)=O)C[C@H]2[C@@H]3CCC4=CC(=O)C=C[C@]4(C)[C@@]3(F)[C@@H](O)C[C@@]21C,inactive,
C=CCOc1c(Br)cc(Br)cc1Br,inactive,
O=S(=O)(O)SSS(=O)(=O)O,inactive,
Cc1nc(C)nc(N2C[C@@H](C)N(c3ccnc([C@@H](C)O)n3)[C@@H](C)C2)n1,inactive,
FC(F)(F)/C(=N\OCC1OCCO1)c1ccc(Cl)cc1,inactive,
CNCc1ccccc1,inactive,
CC(C)(c1ccc(Oc2ccc3c(c2)C(=O)OC3=O)cc1)c1ccc(Oc2ccc3c(c2)C(=O)OC3=O)cc1,inactive,
SCCSCCS,inactive,
CCC(C)(CCC(C)C)C(=O)[O-].CCC(C)(CCC(C)C)C(=O)[O-].[Zn+2] (stereo not given),inactive,

Structure (SMILES),outcome,"activity change, negative = cytotoxicity"
CN=C(NC#N)NCCSCc1csc(N=C(N)N)n1,inactive,
O=C(O)C(=O)Nc1cccc(-c2nn[nH]n2)c1,inactive,
C[C@H](CCC(=O)NCC(=O)O)[C@H]1CC[C@H]2[C@@H]3[C@H](O)C[C@@H]4C[C@H](O)CC[C@]4(C)[C@H]3C[C@H](O)[C@]12C,inactive,
CCC(O)C(C)(C)C (stereo not given),inactive,
O=c1cc(O)c(Cl)c[nH]1,inactive,
CCN(CCO)c1cccc(C)c1,inactive,
C=CCCCCCCCCCCC,,4.11% [at 6.97 µM] (inactive)
C=CCOc1cc(Cl)ccc1C(=O)NCCN(CC)CC,inactive,
CCC(C)N (stereo not given),inactive,
Cc1ccccc1C(=O)N1CC/C(=N\OS(=O)(=O)O)c2ccc(Cl)cc21,inactive,
Cc1ccc2c(c1)c1c3n2CCNC3CCC1 (stereo not given),inactive,
CCOC(=O)C(C)(C)C,inactive,
CC(=O)N1CCN(c2ccc(O)cc2)CC1,inactive,
CCC(=O)OCCC(C)CCC=C(C)C (stereo not given),inactive,
CC(C)c1ccccc1O,inactive,
N#CCCOCCOCCC#N,inactive,
CC1=CC[C@H](CC=O)C1(C)C,inactive,
O=C(O)Cc1cccc(-c2cc(CCCCCCc3ccc(O[C@H]4O[C@H](CO)[C@@H](O)[C@H](O)[C@@H]4O)c(-c4cccc(CC(=O)O)c4)c3)ccc2O[C@H]2O[C@H](CO)[C@@H](O)[C@H](O)[C@@H]2O)c1,,3.85% [at 0.29 µM] (inactive)
Nc1nc(=O)n([C@@H]2O[C@H](CO)[C@@H](O)[C@@H]2F)cc1I,inactive,
O=C(O)/C=C/c1ccccc1,inactive,
